# Out of some 38,000 compounds screened, about 1,200 (3.2%) showed an effect of 50% or more. The median lay at about -58%. This is one part of a sample in which strong results are shown more often than they occur.
# Tested on: Plasmodium falciparum
# Assay: Calibr Malaria Delayed Death Assay SOP
# Assay type: functional, organism-based
# Parameters: scale not given: in the data most compounds retested in dose-response had high values
# Details: concentration 4.99e-06 (unit not given; other assays of the set use mol/L)
row,SMILES,Percent Effect [%]
1,CCOCc1nc2c(c(N(C)Cc3nonc3C)n1)CCNCC2,45.51
2,COCc1noc(CNc2nc(C3CCCC3)nc3c2CCNCC3)n1,26.49
3,CCS(=O)(=O)N1CCC2(CC1)CN(CC1CCOC1)c1ccccc12.O=C(O)C(F)(F)F (configuration not stated),19.88
4,Cc1cc(S(=O)(=O)N2CCCc3ccccc32)sc1C(=O)O,-124.8
5,NCC1Cc2cc(-c3cncc(C(=O)N4CCCCC4)n3)cc(F)c2O1 (configuration not stated),51.14
6,CCOc1cc(C(=O)N2CCCC(c3noc(CC)n3)C2)ccn1 (configuration not stated),-108.4
7,COc1cccc(CN2CCCCCC2c2cccs2)c1O (configuration not stated),1.572
8,COc1ccccc1CN1C[C@@H]2COC[C@]2(COCc2ccncc2)C1.O=C(O)C(F)(F)F.O=C(O)C(F)(F)F,53.03
9,CC(C)N1CCC(CNC(=O)CCc2cc(F)ccc2F)C1 (configuration not stated),6.837
10,O=C(O)C(F)(F)F.O=C(O)C(F)(F)F.O=C(O)c1c(-c2ccncc2)ncc2c1CCN(CC1CCOC1)C2 (configuration not stated),-34.25
11,O=C(c1ccccc1Cl)N1CC[C@H](O)[C@@H](N2CCOCC2)CC1,-83.45
12,NC(=O)Cc1ccc(OCc2noc(C(=O)N3CCCC3)n2)cc1,-126.1
13,CN1CCC2(CCCN(S(=O)(=O)c3ccc(-c4cnco4)s3)C2)C1 (configuration not stated),50.7
14,Cc1cc(NCCO)nc(-c2ccccc2O)n1,-228.5
15,O=C(O)C(F)(F)F.O=C1COC2(CCN(c3ncccn3)CC2)CN1Cc1ccccn1,-77.45
16,CN(C)CCCn1ccnc1C1CCCN(c2ncc(Cl)cc2F)C1 (configuration not stated),83.94
17,CC(C)OCc1noc(C2CCOC2)n1 (configuration not stated),-54.08
18,COc1ccc(-c2nnsc2C(=O)N2CCOCC2)cc1,-93.54
19,CC(C)C(C(=O)N1CCCN(c2cccnn2)CC1)n1cncn1 (configuration not stated),-14.43
20,Cc1cccc(CN(Cc2ccccc2)Cc2nccs2)n1,-42.32
21,CCN1CCCC2(CCN(Cc3nnc(C4CC4)o3)C2)C1=O (configuration not stated),-40.49
22,O=C(NCc1ccccc1-n1cccn1)N1CCN2CCCCC2C1 (configuration not stated),-71.32
23,O=C(O)C(F)(F)F.O=C(O)C(F)(F)F.c1cncc(-c2ccc3c(c2)CCC32CCN(Cc3ccco3)CC2)c1,73.11
24,Cc1ccc(CSc2ncc(Br)c(C(=O)O)n2)cc1,-107.1

row,SMILES,Percent Effect [%]
1,Cc1ccc2c(c1)CCC21CCN(CCO)CC1,15.58
2,O=C1NCCN1C1CCN(c2ccnc(-c3ccccc3)n2)CC1,-68.77
3,COc1ccc(OCCN(C)C(=O)c2ccc(OC)cc2O)cc1,-28.6
4,CC(C)n1cc(-c2nc3cc(S(=O)(=O)N4CCCC4)ccc3n2C)cn1,-92.66
5,COCCCNC(=O)c1cc(-c2cnc(N3CCOCC3)nc2)cn1C.O=C(O)C(F)(F)F,-55.95
6,c1ccc(CN(Cc2ncc[nH]2)Cc2nccs2)cc1,15.24
7,COCC1c2c(cnn2C)CCN1C(=O)c1cccn1C.O=C(O)C(F)(F)F (configuration not stated),-111.1
8,Cc1cccc(CN2CCC(NCC3CNc4cc(C)nn4C3)CC2)c1 (configuration not stated),85.82
9,COc1cc(OC)nc(N2CCCC(c3nccn3CCN(C)C)C2)n1 (configuration not stated),-26.11
10,CC(C)COC(=O)N1[C@@H](c2ccco2)[C@@H](CO)C[C@]12CCCCNC2=O,-86.33
11,O=c1n(CCNCc2ccc3ccccc3c2)nc2ccccn12,-86.86
12,CCn1nc(CC(C)C)cc1C(=O)NCCCN1CCOCC1,-66.39
13,CC(=O)N1CCO[C@@H]2CN(C(=O)NCc3ccccc3)CC[C@@H]2C1,-111.3
14,Cc1ccccc1C1CCN(CCNC(=O)CS(C)(=O)=O)C1 (configuration not stated),-6.702
15,O=S(=O)(NC[C@H]1C[C@@H]2CCN1C[C@@H]2CN1CCCC1)c1ccc(Cl)cc1,89.33
16,CCSc1ncc(-c2cc(C3CCC3)nc(N)c2C#N)cn1,-33.43
17,Cc1cc(NCCN)nc(-c2ccccc2O)n1,78.32
18,Cc1ccc(C(=O)N2CCC3(CCN3Cc3ccc(F)cc3)C2)cn1.O=C(O)C(F)(F)F (configuration not stated),-82.72
19,COc1cc(C)sc1C(=O)NCCC(=O)N(C)Cc1ccccc1,58.21
20,COc1cccc(CN2C[C@@H]3COC[C@]3(COc3cccnc3)C2)c1.O=C(O)C(F)(F)F.O=C(O)C(F)(F)F,12.68
21,CC(C)CCN1CCN(CC(=O)Nc2ccc3nsnc3c2)CC1,-73.84
22,Cc1noc(C2CCC3(CCN(C(=O)c4ccncn4)CC3)O2)n1 (configuration not stated),-45.98
23,Cc1ccc2c(c1)C1(CC2)CCN(CC(=O)O)CC1.O=C(O)C(F)(F)F,-81.36
